Measurements taken from PubChem BioAssay (NCI).
The panel holds about 83,000 compounds, 20% with a hit somewhere; the sample as a whole holds those more often.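 Percent growth is the endpoint: 0 to 100 indicates growth inhibition (40 means 60% inhibition), 0 means no net growth, and negative values indicate cell death.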 Unmarked numbers belong to inactive results. Calls of active or inactive are those of the source. The calls were made as follows: active = growth percent below 10; inactive = the rest.

These molecules were tested on HL-60(TB) leukemia (assay: NCI-60 one-dose screen, 48 h (100 = growth as untreated, 0 = no growth, -100 = all killed)). Details: 10 µM unless noted.

| Compound | growth |
| --- | --- |
| O=C1c2ccccc2C(=O)c2c1oc1ccc3ccccc3c21 | 100% |
| COc1ccc(-c2ccc(O)c(C(=O)/C=C/c3cc(OC)c(OC)c(OC)c3)c2)cc1 | 54.5% |
| O=C(O)C(=Cc1c2ccccc2cc2ccccc12)C(=O)O | 110% |
| O=[N+]([O-])c1cc([N+](=O)[O-])c(NN=C(c2ccc(O)cc2)c2ccc(O)cc2)cc1Cl | 12.7% |
| Nc1c(C(=O)Nc2cccc3c2OCCO3)sc2nc3c(cc12)CN(Cc1ccccc1)CC3 | 19.1% |
| OC(CBr)CCBr (stereo not given) | 103% |
| CC(C)=CC/C=C(/C)[C@H]1CC[C@]2(C)[C@@H]1CC[C@@H]1[C@@]3(C)CC/C(=N/O)C(C)(C)[C@@H]3CC[C@]12C | 5.9% [100 µM] (active) |
| CC1=C(C(=O)Nc2ccccc2)C(c2ccc3c(c2)OCO3)NC(=S)N1 (stereo not given) | 104% |
| CO[C@H]1/C=C(/C)CCC[C@H](C)[C@H](O)[C@@H](C)C(=O)C(C)(C)[C@@H](O)CC(=O)O[C@@H]1/C(C)=C/c1csc(C)n1 | 24.3% |
| COC(=O)C(Br)(C(=O)OC)C(Br)C(Br)C(Br)c1ccccc1 (stereo not given) | 7.57% (active) |
| O=CN1N=C(c2ccc3c(c2)OCO3)CC1c1cccc(Nc2ccnc3cc(C(F)(F)F)ccc23)c1 (stereo not given) | 72.8% |
| O=C1/C(=C/c2ccc(Br)cc2)COc2ccc(O)c(O)c21 | -23.2% (active) |
| COC(=O)[C@]12CC[C@@H](C)[C@H](C)[C@@H]1C1=CC[C@@H]3[C@@]4(C)C(C#N)=CC(C)=C4CC[C@@]3(C)[C@]1(C)CC2 | -19.3% (active) |
| CN1CCN(c2ccc(NC3=C(Cl)C(=O)c4ncccc4C3=O)cc2C(F)(F)F)CC1 | -16.2% (active) |
| Cn1ccc(=O)c(S(N)(=O)=O)c1 | 96.4% |
| O=C(/C=C/c1c(Cl)nc2sccn12)c1ccc(F)c(F)c1 | 78.3% |
| COc1ccc(C(C(=O)O)c2ccc(OC)cc2)cc1 | 97.9% |
| N#CC1=C(N)Oc2c(ccc3ccccc23)C1c1cc(=O)oc2ccc(Cl)cc12 (stereo not given) | -10.1% (active) |
| O=Nc1c2cccnc2n2nnc3ccc(Cl)cc3c12 | -48.7% (active) |
| Cc1cc(C)c(NC(=O)c2sc3nc4c(cc3c2N)CN(Cc2ccccc2)CC4)c(C)c1 | -10.3% (active) |

| Compound | growth |
| --- | --- |
| CCCCC(=O)Nc1c(C(=O)Nc2ccccc2)sc2nc3c(cc12)C(OC(=O)CCCC)CCC3 (stereo not given) | 99.3% |
| O=C(NCCCNc1nccc(-n2ccc3cccnc32)n1)c1c(F)cccc1F | 102% |
| O=c1oc2ccc(F)cc2c(=O)n1-c1ccc(Br)cc1F | -45.3% (active) |
| COc1cc2cc(NCc3ccc(OC(F)F)cc3)nc(C)c2cc1OC | 38.7% |
| C=CC1CN2CCC1CC2C(O)c1ccnc2ccc(OC)cc12 (stereo not given) | 103% |
| c1ccc(Nc2ccccn2)nc1 | 101% |
| COc1ccc(CCN2C(=O)/C(=C/c3ccc(C4Oc5ccccc5C5CC(c6cccc(OC)c6)=NN54)cc3)SC2=S)cc1 (stereo not given) | 99.5% |
| O=c1c2ccccc2sc2c(NCCCNCCO)nc3ccccc3c12 | 7.81% (active) |
| COc1cc(CNCCCN2C(=O)c3ccc4c5c(ccc(c35)C2=O)C(=O)N(CCCNCc2cc(OC)c(OC)c(OC)c2)C4=O)cc(OC)c1OC | -35.8% (active) |
| O=c1[nH]c(-c2ccccn2)nc2sc3c(c12)CCCCC3 | 21.8% |
| COc1cc(-c2nc3ccccc3o2)cc(CN2CCN(c3ccccc3)CC2)c1O | 71.3% |
| O=C1C=CC(n2cc(F)c(=O)[nH]c2=O)O1 (stereo not given) | 45.3% |
| CN1CCC(CNc2ccc3ncc(-c4cccc(OC(F)(F)F)c4)n3n2)CC1 | -37.1% (active) |
| O=C(/C=C/c1sc(Cl)nc1Cl)c1ccc(Br)cc1 | 71.4% |
| C=C1C(=O)O[C@H]2[C@H]1CC/C(COC(=O)NCc1ccc(Cn3c(=O)sn(-c4ccc(OC)cc4)c3=O)cc1)=C\CC[C@@]1(C)O[C@@H]21 | -18% (active) |
| CSc1nn(-c2ccccc2)c2ncnc(Oc3ccccc3)c12 | 109% |
| Cc1ccc(C(=O)c2ccc(CC(=O)N/N=C/c3cccc(O)c3O)n2C)cc1 | 4.13% (active) |
| COc1cc(/C=C/c2c(C(C)=O)c(C)nc3ccccc23)cc(OC)c1OC | 0.0645% (active) |
| O=P(O)(O)OCC1OC(n2cnc3c(NCc4ccco4)ncnc32)C(O)C1O (stereo not given) | -6.93% (active) |
| O=C(COc1cccc(/C=C2/Oc3ccccc3C2=O)c1)Nc1nccs1 | -72.9% (active) |
